From PubChem BioAssay (NCI)
This is part of a sample that, as a whole, favours compounds with a hit. Of some 83,000 tested, about 20% had one in any assay.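 Negative percent growth values reflect cell death: -40 means 40% of the cells present at the start died, and -100 means all died.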 Calls of active or inactive are those of the source. Rule for the calls: active = growth percent below 10; inactive = the rest.

How the values were obtained:
Experiment in all cases: NCI-60 one-dose screen, 48 h (100 = growth as untreated, 0 = no growth, -100 = all killed)
Conditions in all cases: 10 µM unless noted
SK-MEL-2 melanoma = test system: SK-MEL-2 melanoma
EKVX NSCLC = test system: EKVX NSCLC
SN12C renal = test system: SN12C renal
UO-31 renal = test system: UO-31 renal
TK-10 renal = test system: TK-10 renal
ACHN renal = test system: ACHN renal
CAKI-1 renal = test system: CAKI-1 renal
A498 renal = test system: A498 renal
CCRF-CEM leukemia = test system: CCRF-CEM leukemia
MOLT-4 leukemia = test system: MOLT-4 leukemia
SR leukemia = test system: SR leukemia
RPMI-8226 leukemia = test system: RPMI-8226 leukemia
OVCAR-8 ovarian = test system: OVCAR-8 ovarian
OVCAR-5 ovarian = test system: OVCAR-5 ovarian
OVCAR-4 ovarian = test system: OVCAR-4 ovarian
SK-OV-3 ovarian = test system: SK-OV-3 ovarian
IGROV1 ovarian = test system: IGROV1 ovarian
OVCAR-3 ovarian = test system: OVCAR-3 ovarian
HS 578T breast = test system: HS 578T breast
NCI/ADR-RES ovarian = test system: NCI/ADR-RES ovarian

Measured: growth

COc1cc(-c2nc3ccccc3s2)ccc1NC(=O)COc1ccc(Cl)cc1
inactive: SK-MEL-2 melanoma 78.5% | EKVX NSCLC 57.4% | SN12C renal 58.6% | UO-31 renal 47.3% | TK-10 renal 35.6% | ACHN renal 40% | A498 renal 97.3% | CCRF-CEM leukemia 98.5% | MOLT-4 leukemia 86% | SR leukemia 83.6% | RPMI-8226 leukemia 63.5% | OVCAR-5 ovarian 61.8% | SK-OV-3 ovarian 87.1% | IGROV1 ovarian 24.6% | OVCAR-3 ovarian 42.4% | HS 578T breast 44.7% | NCI/ADR-RES ovarian 33.2%
active: CAKI-1 renal 6.38% | OVCAR-8 ovarian -3.09% | OVCAR-4 ovarian 6.47%

O=C(Nc1nc(-c2ccccc2)cc(-c2ccc(Cl)cc2)n1)c1ccncc1
inactive: SK-MEL-2 melanoma 98.8% | EKVX NSCLC 82.3% | SN12C renal 104% | UO-31 renal 70.8% | TK-10 renal 107% | ACHN renal 97.4% | CAKI-1 renal 77.7% | A498 renal 71.5% | CCRF-CEM leukemia 98.3% | MOLT-4 leukemia 93% | SR leukemia 108% | RPMI-8226 leukemia 92.3% | OVCAR-8 ovarian 100% | OVCAR-5 ovarian 104% | OVCAR-4 ovarian 90.2% | SK-OV-3 ovarian 94.6% | IGROV1 ovarian 95.3% | OVCAR-3 ovarian 98.6% | HS 578T breast 100% | NCI/ADR-RES ovarian 89.1%

C/C(Cc1ccc(Cl)cc1)=C(\c1ccc(OCCN2CCCCCC2)cc1)c1ccc(OC(=O)C2CCCCC2)cc1
inactive: SK-MEL-2 melanoma 81.6% | EKVX NSCLC 81% | SN12C renal 67% | UO-31 renal 40.9% | TK-10 renal 84.1% | ACHN renal 87% | CAKI-1 renal 80.8% | A498 renal 82% | CCRF-CEM leukemia 55.3% | MOLT-4 leukemia 25.6% | RPMI-8226 leukemia 37.2% | OVCAR-8 ovarian 66.2% | OVCAR-5 ovarian 73.4% | OVCAR-4 ovarian 80.6% | SK-OV-3 ovarian 88.1% | IGROV1 ovarian 46.8% | OVCAR-3 ovarian 71.8% | HS 578T breast 56.3% | NCI/ADR-RES ovarian 70.4%
active: SR leukemia -0.529%

COc1cc2c(cc1O)CCc1cc(O)cc(OC)c1-2
inactive: SK-MEL-2 melanoma 88.6% | EKVX NSCLC 92.7% | SN12C renal 89.4% | UO-31 renal 95.3% | TK-10 renal 126% | ACHN renal 95.4% | CAKI-1 renal 94.8% | A498 renal 79.4% | CCRF-CEM leukemia 70.7% | MOLT-4 leukemia 74.7% | SR leukemia 77.4% | RPMI-8226 leukemia 75.5% | OVCAR-8 ovarian 88.1% | OVCAR-5 ovarian 109% | OVCAR-4 ovarian 94.9% | SK-OV-3 ovarian 96.9% | IGROV1 ovarian 105% | OVCAR-3 ovarian 95.6% | HS 578T breast 83.3% | NCI/ADR-RES ovarian 99%

CC(=O)O[C@H]1CC[C@]2(C)[C@H]3CC[C@@H]4[C@H]5[C@H](C(C)C)CC[C@]5(C(=O)OCC(CO)(CO)N=C(N)N)CC[C@@]4(C)[C@]3(C)CC[C@H]2C1(C)C
active: MOLT-4 leukemia 0.198% | SR leukemia -13.6% | RPMI-8226 leukemia 4.55% | OVCAR-8 ovarian -31.9%
inactive: SK-MEL-2 melanoma 102% | EKVX NSCLC 88.7% | SN12C renal 13.7% | UO-31 renal 55.1% | TK-10 renal 88% | ACHN renal 83.4% | CAKI-1 renal 81.1% | A498 renal 113% | CCRF-CEM leukemia 11.3% | OVCAR-5 ovarian 99.1% | OVCAR-4 ovarian 87.9% | SK-OV-3 ovarian 91.2% | IGROV1 ovarian 24.3% | OVCAR-3 ovarian 18.9% | HS 578T breast 93.7% | NCI/ADR-RES ovarian 76.8%

CC[C@H](Nc1ncnc(N)c1C(N)=O)c1nc2cccc(NCc3ccc(C(=O)NO)cc3)c2c(=O)n1-c1ccccc1
inactive: SK-MEL-2 melanoma 82.8% | EKVX NSCLC 99.7% | SN12C renal 81.5% | UO-31 renal 71.8% | TK-10 renal 69.9% | ACHN renal 91% | CAKI-1 renal 93.2% | A498 renal 90.8% | CCRF-CEM leukemia 33% | MOLT-4 leukemia 67.8% | SR leukemia 12% | RPMI-8226 leukemia 51% | OVCAR-8 ovarian 69.4% | OVCAR-5 ovarian 95.5% | OVCAR-4 ovarian 99% | SK-OV-3 ovarian 91.9% | IGROV1 ovarian 71% | OVCAR-3 ovarian 73.1% | HS 578T breast 69.7% | NCI/ADR-RES ovarian 106%

C/C=C/C(N)=O
inactive: SK-MEL-2 melanoma 119% | EKVX NSCLC 95.9% | SN12C renal 106% | UO-31 renal 91.7% | TK-10 renal 105% | ACHN renal 96.8% | CAKI-1 renal 98% | A498 renal 108% | CCRF-CEM leukemia 35.6% | MOLT-4 leukemia 96.2% | SR leukemia 92% | RPMI-8226 leukemia 109% | OVCAR-8 ovarian 106% | OVCAR-5 ovarian 100% | OVCAR-4 ovarian 107% | SK-OV-3 ovarian 110% | IGROV1 ovarian 106% | OVCAR-3 ovarian 99% | HS 578T breast 99.9% | NCI/ADR-RES ovarian 106%

CCN(CC)CC(O)c1cc(-c2ccc(Cl)cc2)nc2c(C)c(Cl)ccc12 (stereo not given)
inactive: SK-OV-3 ovarian 29.2%
active: SK-MEL-2 melanoma -68.8% | EKVX NSCLC -63.1% | SN12C renal -86.4% | UO-31 renal -78.8% | TK-10 renal -92.5% | ACHN renal -93.2% | CAKI-1 renal -100% | A498 renal -36.4% | CCRF-CEM leukemia -37.4% | MOLT-4 leukemia -72.4% | SR leukemia -79.5% | RPMI-8226 leukemia -32.2% | OVCAR-8 ovarian -82.7% | OVCAR-5 ovarian -97.3% | OVCAR-4 ovarian -26% | IGROV1 ovarian -84.7% | OVCAR-3 ovarian -100% | HS 578T breast -62.4% | NCI/ADR-RES ovarian -84.7%

COCCCN=C(N)c1ccc(NC(=O)c2ccc(C(=O)Nc3ccc(C(N)=NCCCOC)cc3)cc2)cc1
inactive: SK-MEL-2 melanoma 102% | EKVX NSCLC 76.9% | SN12C renal 95% | UO-31 renal 96.6% | TK-10 renal 113% | ACHN renal 113% | CAKI-1 renal 95.2% | A498 renal 208% | CCRF-CEM leukemia 108% | MOLT-4 leukemia 85.9% | SR leukemia 72.3% | RPMI-8226 leukemia 63.2% | OVCAR-8 ovarian 106% | OVCAR-5 ovarian 110% | OVCAR-4 ovarian 105% | SK-OV-3 ovarian 115% | IGROV1 ovarian 120% | OVCAR-3 ovarian 154% | HS 578T breast 151% | NCI/ADR-RES ovarian 112%

Cc1cc(=O)oc2cc(Oc3nc(-c4ccc(Cl)cc4)cn4c(-c5ccc(Cl)cc5)cnc34)ccc12
inactive: SK-MEL-2 melanoma 106% | EKVX NSCLC 106% | SN12C renal 100% | UO-31 renal 85.5% | TK-10 renal 104% | ACHN renal 97.7% | CAKI-1 renal 90.2% | A498 renal 105% | CCRF-CEM leukemia 80.6% | MOLT-4 leukemia 74.5% | SR leukemia 50.9% | RPMI-8226 leukemia 93.7% | OVCAR-8 ovarian 92.5% | OVCAR-5 ovarian 94.6% | OVCAR-4 ovarian 85.6% | SK-OV-3 ovarian 103% | IGROV1 ovarian 97.6% | OVCAR-3 ovarian 107% | HS 578T breast 87.8% | NCI/ADR-RES ovarian 78.8%

O=C(C[C@@H](C(=O)NCc1cccc(C(F)(F)F)c1)N1C(=O)[C@@H](N2C(=O)OC[C@@H]2c2ccccc2)[C@H]1/C=C/c1ccccc1)NC1CCN(Cc2ccccc2)CC1
active: MOLT-4 leukemia -5.43% | SR leukemia -23.3% | RPMI-8226 leukemia -13.7%
inactive: SK-MEL-2 melanoma 49.6% | EKVX NSCLC 82.3% | SN12C renal 82.2% | UO-31 renal 64.3% | TK-10 renal 61% | ACHN renal 96.2% | CAKI-1 renal 85.2% | A498 renal 49.8% | CCRF-CEM leukemia 21% | OVCAR-8 ovarian 83.7% | OVCAR-5 ovarian 104% | OVCAR-4 ovarian 66.1% | SK-OV-3 ovarian 81.1% | IGROV1 ovarian 75% | OVCAR-3 ovarian 65.6% | HS 578T breast 73.3% | NCI/ADR-RES ovarian 69.8%

ClC1=C2NC=NC2n2c(nnc2-c2ccc(Cl)cc2)N1 (stereo not given)
inactive: SK-MEL-2 melanoma 95.8% | EKVX NSCLC 105% | SN12C renal 94.5% | UO-31 renal 92% | TK-10 renal 122% | ACHN renal 109% | CAKI-1 renal 98.8% | A498 renal 73.1% | CCRF-CEM leukemia 99.9% | MOLT-4 leukemia 99.6% | SR leukemia 91.9% | RPMI-8226 leukemia 89.2% | OVCAR-8 ovarian 96.9% | OVCAR-5 ovarian 110% | OVCAR-4 ovarian 116% | SK-OV-3 ovarian 105% | IGROV1 ovarian 119% | OVCAR-3 ovarian 120% | HS 578T breast 112% | NCI/ADR-RES ovarian 108%

COc1ccc(S(=O)(=O)NCCCNc2cc(-c3c(-c4cccc(OC)c4)nc4sccn34)ccn2)cc1
inactive: SK-MEL-2 melanoma 53.3% | EKVX NSCLC 48.4% | SN12C renal 36% | UO-31 renal 18% | TK-10 renal 73.4% | ACHN renal 33.2% | CAKI-1 renal 32% | A498 renal 36.7% | CCRF-CEM leukemia 26.5% | MOLT-4 leukemia 19.2% | SR leukemia 43.5% | RPMI-8226 leukemia 13.1% | OVCAR-8 ovarian 38.5% | OVCAR-5 ovarian 86.3% | OVCAR-4 ovarian 36.4% | SK-OV-3 ovarian 73.4% | IGROV1 ovarian 51.8% | OVCAR-3 ovarian 52.1% | HS 578T breast 62.9% | NCI/ADR-RES ovarian 32.5%

COc1cc2c(=O)n(CC3CCCCC3)c3c4cc[nH]c4ncc3c2cc1OC
inactive: SK-MEL-2 melanoma 64% | EKVX NSCLC 63.9% | SN12C renal 25.7% | UO-31 renal 23.1% | TK-10 renal 49.8% | ACHN renal 26.8% | CAKI-1 renal 37.7% | CCRF-CEM leukemia 39.5% | MOLT-4 leukemia 49.5% | RPMI-8226 leukemia 34.5% | OVCAR-8 ovarian 26.9% | OVCAR-5 ovarian 52.3% | OVCAR-4 ovarian 19.3% | SK-OV-3 ovarian 47.7% | IGROV1 ovarian 23.6% | OVCAR-3 ovarian 38.7% | NCI/ADR-RES ovarian 33.8%
active: A498 renal -5.29% | SR leukemia 6.22% | HS 578T breast -4.62%

COc1ccc(Cl)cc1Nc1nc(C(F)(F)F)ccc1C(=O)N/N=C/c1cccnc1
inactive: SK-MEL-2 melanoma 39% | EKVX NSCLC 48.5% | SN12C renal 62.7% | UO-31 renal 41.5% | TK-10 renal 49% | ACHN renal 36.7% | CAKI-1 renal 43.2% | A498 renal 40.8% | CCRF-CEM leukemia 13% | SR leukemia 25.1% | RPMI-8226 leukemia 32.5% | OVCAR-8 ovarian 42% | OVCAR-5 ovarian 57% | OVCAR-4 ovarian 29.7% | SK-OV-3 ovarian 53.9% | IGROV1 ovarian 40.3% | OVCAR-3 ovarian 29.3% | HS 578T breast 59.6% | NCI/ADR-RES ovarian 41.8%
active: MOLT-4 leukemia 2%
